Measurements: PubChem BioAssay AID1851 (National Center for Advancing Translational Sciences (NCATS), 2009)
Among all 16,000 compounds or so, about 5,700 (36%) were called active. Not shown: some 24% with an inconclusive outcome. The list shows a part of the results. Unmarked numbers belong to inactive results. Calls follow the shape of the dose curve; as a rule, active = well fitted curve in the direction sought with a large enough effect; inconclusive = small, poorly fitted or top-dose-only effect, or effect the other way; inactive = no such curve, though single readings can be large or run the other way.

Each molecule was assayed against Cytochrome P450 1A2 (Homo sapiens) (UniProt P05177) (assay: Cytochrome panel assay with activity outcomes). Conditions: recombinant CYP, pro-luciferin dealkylation, luminescence, p450-cyp1a2; series mostly up to 57.1 µM.
% is scaled to controls: 0 for no effect and ±100 for the full control effect.

Cytochrome P450 1A2 (Homo sapiens), sequence (P05177 whole entry, looked up): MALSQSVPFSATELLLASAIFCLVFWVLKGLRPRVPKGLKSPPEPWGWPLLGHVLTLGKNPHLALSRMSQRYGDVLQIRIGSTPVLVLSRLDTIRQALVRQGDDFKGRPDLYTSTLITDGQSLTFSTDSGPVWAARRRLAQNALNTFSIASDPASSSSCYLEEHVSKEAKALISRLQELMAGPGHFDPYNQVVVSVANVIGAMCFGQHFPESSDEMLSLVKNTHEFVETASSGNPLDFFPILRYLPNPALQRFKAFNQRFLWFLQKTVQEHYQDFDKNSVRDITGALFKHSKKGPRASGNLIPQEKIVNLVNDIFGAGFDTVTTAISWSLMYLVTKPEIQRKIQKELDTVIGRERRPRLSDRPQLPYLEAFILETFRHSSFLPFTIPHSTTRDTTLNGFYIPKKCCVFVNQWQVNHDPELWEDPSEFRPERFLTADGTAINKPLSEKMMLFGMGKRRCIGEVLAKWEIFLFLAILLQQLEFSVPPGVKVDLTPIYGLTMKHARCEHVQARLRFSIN

Row | Compound | AC50 | activity, negative = inhibition
1 | O=C(N/N=C/c1c[nH]c2ccccc12)c1ccn(Cc2ccc(Cl)cc2Cl)n1 | 0.708 µM (active) | –
2 | CC(C)(Oc1ccc([C@@H]2CC2(Cl)Cl)cc1)C(=O)O | inactive | –
3 | Cc1cc(C)c(C#N)c(Oc2ccc(F)cc2)n1 | 2.51 µM (active) | –
4 | c1cc(CNCCN2CCNCC2)ccn1 | – | -16% [at 11.4 µM]
5 | Cc1nc2ccccn2c1C(=O)CSc1ccccc1Cl | 8.91 µM (active) | –
6 | Cc1ccc(SCc2ccc(C(=O)NCc3ccncc3)cc2)cc1 | 0.355 µM (active) | –
7 | O=c1c(CCc2ccccc2)nc2cncnc2n1Cc1ccc(F)cc1 | 10 µM (active) | –
8 | CCCCCCCNS(=O)(=O)c1cccc2c(Cl)cccc12 | 6.31 µM (active) | –
9 | COn1c(SCc2cccc(Cl)c2)nc2ccccc2c1=O | 1.26 µM (active) | –
10 | O=C(NCCc1ccccc1)C(=O)NCC1(c2ccccc2)CCCC1 | inactive | –
11 | Fc1ccc([C@H]2CCNC[C@H]2COc2ccc3c(c2)OCO3)cc1 | 3.16 µM (active) | –
12 | COC(=O)[C@@]1(Cc2ccc(OC)cc2)[C@H]2c3cc(C(=O)N4CCCC4)n(Cc4cc(F)cc5c4OCOC5)c3C[C@H]2CN1C(=O)c1ccccc1 | inactive | –
13 | CCSC[C@@H](N)C(=O)O | – | -1.61% [at 2.29 µM]
14 | CC(C)OC(=O)c1nnn(-c2nonc2N)c1CSc1ccccn1 | 1.78 µM (active) | –
15 | Cc1nc2ccc(S(=O)(=O)NC(CC(C)C)C(=O)O)cc2s1 (stereo not given) | inactive | –
16 | O=C(Nc1ccc(Br)cc1)c1ccc(CSC2=NCCS2)cc1 | inactive | –
17 | CN(C)c1ccnc(Oc2ccc(Cl)cc2)c1C#N | 2.51 µM (active) | –
18 | O=C(O)c1cc(N=Cc2ccccc2O)cc(C(=O)O)c1 | – | -12.6% [at 11.4 µM]
19 | O=[N+]([O-])c1ccc(Cl)c(-c2ccc(/C=N/c3c(-c4ccco4)nc4ccccn34)o2)c1 | inactive | –
20 | CN1CCC(=NNC(=O)CSCc2ccccc2)CC1 | 14.1 µM (active) | –
21 | COc1ncc2nc(-c3ccc(Cl)cc3)c(=O)n(C[C@H]3CCCO3)c2n1 | 0.501 µM (active) | –
22 | c1nc(N2CCNCC2)c2cc(-c3ccc4c(c3)OCO4)ccc2n1 | 2 µM (active) | –
23 | CO[C@@H]1COC(=O)CC=C[C@@H](C)[C@@H]2C=C[C@H](O)[C@@H](COC(=O)[C@H](C)NC(=O)CC=C[C@H]1C)O2 | – | -7.89% [at 11.4 µM]

Row | Compound | AC50 | activity, negative = inhibition
24 | c1ccc(CCc2nc(-c3ccccc3)no2)cc1 | 2.82 µM (active) | –
25 | CC(=O)OCC(=O)[C@@]1(O)CC[C@@H]2[C@H]3CCC4=CC(=O)CC[C@]4(C)[C@]3(F)[C@@H](O)C[C@@]21C | – | -5.93% [at 25.6 µM]
26 | CCc1c(C)c(C#N)c2nc3ccccc3n2c1N1CCN(c2cc(C)ccn2)CC1 | inactive | –
27 | CN(Cc1cccc2ccccc12)Cc1cccc2ccccc12 | 3.16 µM (active) | –
28 | CC1=C(C#N)C(NC(=O)C2CCCCC2)(C(F)(F)F)C(=O)N1 (stereo not given) | inactive | –
29 | N#Cc1ccc(CN2CCC3(CC2)CCN(S(=O)(=O)c2ccccc2)CC3)cc1 | inactive | –
30 | CSc1ccc(S(=O)(=O)Nc2ccc3c4c(cccc24)CC3)cc1 | 25.1 µM (active) | –
31 | N#Cc1ccccc1NC(=O)Nc1cccs1 | 7.08 µM (active) | –
32 | OC[C@H]1NC[C@@H](O)[C@@H](O)[C@H]1O | inactive | –
33 | C/C(CCN1CCCCc2nc(C)c(C)cc21)=N\O[C@@H](C)CN1CCCCc2nc(C)c(C)cc21 | – | -20.9% [at 11.4 µM]
34 | COc1ccc(Oc2ncc3nc(-c4ccc(F)cc4)c(=O)n(C)c3n2)cc1 | 2 µM (active) | –
35 | Cc1ccc(-c2ccc(=O)n(CC(=O)NCCN3CCCCC3C)n2)cc1 (stereo not given) | inactive | –
36 | O=c1c(-c2ccc(F)cc2)nc2cnc(N3CCOCC3)nc2n1C1CC1 | inactive | –
37 | O=C(CCCCC(=O)Nc1c(I)cc(I)c(C(=O)O)c1I)Nc1c(I)cc(I)c(C(=O)O)c1I | – | -8.15% [at 25.6 µM]
38 | CCOC(=O)c1c(NC(=O)c2ccc(N3CCOCC3)c([N+](=O)[O-])c2)sc(C)c1C | inactive | –
39 | COCCn1c(=O)c(-c2ccc(F)cc2)nc2cnc(N3CCOCC3)nc21 | 5.01 µM (active) | –
40 | Cc1cccc(NC(=O)CSc2nnnn2C)n1 | 14.1 µM (active) | –
41 | NCc1ccccc1CC(=O)N[C@@H]1C(=O)N2C(C(=O)O)=C(CSc3nnnn3CC(=O)O)CS[C@@H]12 | – | -9.72% [at 25.6 µM]
42 | N[C@@H](Cn1ccc(=O)n(Cc2ccccc2C(=O)O)c1=O)C(=O)O | inactive | –
43 | C1CNCCOCCNCCN1 | inactive | –
44 | C#CCSc1nnc(-c2cc3c(C(F)(F)F)nn(C)c3s2)n1C | 1.12 µM (active) | –
45 | O=C(NC1CCCc2ccccc21)C1CCN(S(=O)(=O)N2CCCCCC2)CC1 (stereo not given) | inactive | –
